From PubChem BioAssay AID1159580 (chemical genetic matrix, 2015)
Out of some 5,500 compounds screened, about 2,000 (36%) were called active. Inconclusive results (about 18%) are left out. Cut-off read from the data, not from the text of the source: active = normalized growth mostly below about 0.91 (no sharp cut-off); inconclusive = no clear call, values can overlap the other calls; inactive = mostly above about 0.92. The list shows a part of the results.

Experiment: chemical genetic growth profiling, strain panel (AID 1159580);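 note: tested at 20 µM; growth read once vehicle control cultures reached saturation at 30 °C; 1 = growth at the plate median or of vehicle wells; lower values mean less growth of the strain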
Conditions: growth OD

Measured: normalized growth

N#CCCC1(CCC#N)c2ccccc2-c2ccccc21
inactive: S. cerevisiae deletion strains, locus YAL013W, strain DEP1, active compounds read low 0.99 | S. cerevisiae deletion strains, locus YBR229C, strain ROT2, active compounds read low 1.02 | S. cerevisiae deletion strains, locus YDL101C, strain DUN1, active compounds read low 1.03 | S. cerevisiae deletion strains, locus YDL134C, strain PPH21, active compounds read low 1.02 | S. cerevisiae deletion strains, locus YDR150W, strain NUM1, active compounds read low 1.01 | S. cerevisiae deletion strains, locus YEL061C, strain CIN8, active compounds read low 1.01 | S. cerevisiae deletion strains, locus YGR078C, strain PAC10, active compounds read low 1.01 | S. cerevisiae deletion strains, locus YHR030C, strain SLT2, active compounds read low 1.05 | S. cerevisiae deletion strains, locus YHR087W, strain rtc3, active compounds read low 1.03 | S. cerevisiae deletion strains, locus YJR043C, strain POL32, active compounds read low 1.01 | S. cerevisiae deletion strains, locus YJR075W, strain HOC1, active compounds read low 1.01 | S. cerevisiae deletion strains, locus YLR039C, strain RIC1, active compounds read low 1.06 | S. cerevisiae deletion strains, locus YLR058C, strain SHM2 (second series), active compounds read low 1.01 | S. cerevisiae deletion strains, locus YLR085C, strain ARP6, active compounds read low 1.03 | S. cerevisiae deletion strains, locus YLR262C, strain YPT6, active compounds read low 1.01 | S. cerevisiae deletion strains, locus YML094W, strain GIM5, active compounds read low 1.03 | S. cerevisiae deletion strains, locus YMR219W, strain ESC1, active compounds read low 1.03 | S. cerevisiae deletion strains, locus YMR263W, strain SAP30, active compounds read low 1.02 | S. cerevisiae deletion strains, locus YNL153C, strain GIM3, active compounds read low 1.04 | S. cerevisiae deletion strains, locus YNL298W, strain CLA4 (second series), active compounds read low 1.01 | S. cerevisiae deletion strains, locus YNL322C, strain KRE1, active compounds read low 1.01 | S. cerevisiae deletion strains, locus YNR030W, strain Alg12, active compounds read low 1 | S. cerevisiae deletion strains, locus YOL006C, strain TOP1, active compounds read low 1.08 | S. cerevisiae deletion strains, locus YPL055C, strain LGE1, active compounds read low 1.03 | S. cerevisiae deletion strains, locus YPL241C, strain CIN2, active compounds read low 1.01 | S. cerevisiae deletion strains, locus YPR135W, strain CTF4, active compounds read low 1.11 | S. cerevisiae strains, strain wild type, active compounds read low 1.03
